Bioassay records from PubChem.
Compounds with a hit are over-represented: about 2.7% of the library has one in this group of screens.
proKLK7 act: activators of human kallikrein-7 zymogen. P49862. hit rate 0.9% among 370,000. AID 652039. purified proKLK7, EDANS-DABCYL substrate fluorescence; 100% is mature enzyme control, 0% vehicle. activation, % at 7 µM;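 active = activation above the mean of all tested compounds plus 3 SD, computed per campaign excluding outliers beyond control limits, cut at about 13% in these data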
PfG6PD inh: PfG6PD (Plasmodium falciparum) enzyme inhibition. PfGluPho enzyme, NADPH resazurin-diaphorase fluorescence. inhibition, % at 20 µM. hit rate 0.78% among 350,000. AID 504690;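 active = inhibition reaching at least a set limit at 20 µM in the primary screen, cut at about 59% in these data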;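 also: 0% = DMSO wells with substrate and 100% = DMSO wells lacking glucose-6-phosphate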
FAS TE block: inhibitors of human fatty acid synthase thioesterase domain | P49327 | recombinant FAS-TE, OMFH fluorogenic substrate, fluorescence endpoint | inhibition, % at 15 µM | hit rate 0.67% among 360,000 | AID 602261;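 active = compounds whose normalised, plate-corrected inhibition of enzyme fluorescence in the single-dose primary screen is 50% or more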;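 also: 0% = DMSO with enzyme and 100% = substrate without enzyme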
Neddyl block: cullin neddylation inhibition; calls only at 25 µM; hit rate 0.58% among 360,000; TR-FRET cullin neddylation, biochemical; in the data active = inhibition above about 36%
proKLK7 act conf: proKLK7 activation, confirmation; purified proKLK7, EDANS-DABCYL substrate fluorescence; scaled: vehicle 0, mature enzyme 100; shares compounds with proKLK7 act; AID 686949; activation, % at 7 µM; hit rate 68% among 3,200;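 active = activation, as change over the incubation, above the mean of all tested compounds plus 3 SD, cut at about 13% in these data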
EDANS-DABCYL int: counter-screen for kallikrein-7 activators: EDANS-DABCYL optical interference; shares compounds with proKLK7 act; EDANS-DABCYL substrate fluorescence interference, no enzyme, 4 h; solvent 0%, active enzyme control 100%; activation, % at 7 µM; AID 686952; hit rate 80% among 3,200;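 active = activation above the all-compound mean plus 3 SD, ignoring values outside control-based bounds, cut at about 4.8% in these data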;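 also: value is the 4 h activation minus the activation read at time zero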
EDANS interf: counter-screen for kallikrein-7 activators: EDANS-DABCYL interference, dose response. shares compounds with proKLK7 act. EDANS-DABCYL peptide fluorescence interference, no enzyme. EC50, µM. hit rate 20% among 250;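 active = compounds that raise the fluorescence signal in this interference counterscreen, with EC50 at or below 10 µM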;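 also: intact quenched peptide substrate alone read at 355 nm excitation and 520 nm emission; signal is fluorescence gain from T0 to T4 after four hours at room temperature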
Starred values were filed as active, the others as inactive; i = inactive; / = no result given.

SMILES	proKLK7 act	PfG6PD inh	FAS TE block	Neddyl block	proKLK7 act conf	EDANS-DABCYL int	others
CNS(=O)(=O)c1ccc(CNC[C@H]2O[C@@H](n3cnc(C(N)=O)n3)[C@H](O)[C@@H]2O)cc1	1	7	-8	i	/	/
COc1ccc(CNC(=S)NNC(=O)c2cc3ccccc3o2)cc1	17*	-5	0	i	21*	21*
COc1cccc2c1C(=O)C=C(C)C2=O	0	2	-6	i	/	/
COc1ccccc1C(=O)Oc1ccc2ccc(=O)oc2c1	356*	3	0	/	693*	694*
CCCC(=O)Nc1ccc2nn(-c3ccc(OC)cc3)nc2c1	18*	12	18	/	35*	-4	EDANS interf=>70
CCCCNC(=O)CCCCCn1c(=O)[nH]c2cc(C(=O)OC)ccc2c1=O	0	3	0	i	/	/
CC[C@]12c3[nH]c4cc(-c5ccco5)ccc4c3CCN1C(=O)[C@@H](CC(=O)NCc1ccco1)C[C@@H]2C(=O)N1CCN(C(=O)C2CC2)CC1	100*	19	-7	/	67*	93*
O=c1c2ccccc2oc2cc(NCCCN3CCOCC3)ccc12	75*	7	-6	/	65*	64*
COP(=O)(c1ccc(N(C)C)cc1)C(O)c1ccccc1 (stereo unspecified)	29*	-3	-5	i	0	0
CCN(CC)c1ccc(C=NNC(=O)c2cc(-c3ccc(C)c(C)c3)n[nH]2)c(O)c1	-93	/	/	/	/	/
CC(C)(C)C(=O)OC12CCCN(C1)/C(=C/c1ccc(Cl)cc1)C2 (stereo unspecified)	1	/	/	/	/	/
CCCn1c(N)c(N(CCOC)C(=O)COC(=O)c2ccccc2NCCO)c(=O)[nH]c1=O	24*	4	-8	/	29*	29*
O=C(Nc1cccc2c1[nH]c1ccccc12)C(F)(F)F	21*	8	7	i	16*	12*	EDANS interf=i
COc1cccc(C2C=C(c3ccc(Br)s3)Nc3ncnn32)c1OC (stereo unspecified)	/	-27	-8	i	/	/
CCOC(=O)N1CCN(C(=O)COc2ccc3c(c2)C(=O)CC2(CCN(C(C)=O)CC2)O3)CC1	26*	-1	-5	/	71*	75*
C[C@@H]1CC=C[C@H]2[C@H]1C(=O)N(Cc1ccccc1)[C@H]2c1ccc(F)c(-c2ccc(N(C)C)cc2)c1	-2	11	32	i	/	/
Cc1ccc(N2CC(=O)N(NC(=O)c3sc4nc(C)cc(C)c4c3N)CC2=O)cc1	86*	37	-3	i	23*	21*
C[C@]12c3[nH]c4cc(-c5ccco5)ccc4c3CCN1C(=O)[C@@H](CC(=O)NCCC1=CCCCC1)C[C@@H]2C(=O)N1CCOCC1	/	25	1	/	/	/
COc1ccc(OC)c(/C=C/C(=O)OCC(=O)N2CCCC2)c1	8	-10	-6	i	/	/
CCOC(=O)c1c(NC(=O)C2C3C=CC(C3)C2C(=O)O)sc2c1CC(C)CC2 (stereo unspecified)	1	-45	0	i	/	/
CCOC(=O)[C@]12CCCC=C1N(Cc1ccco1)C(=O)[C@H](CC(=O)N1CCN(C(=O)c3ccco3)CC1)C2	0	/	-7	i	/	/
C=CCN(CC#CC1=CCCCC1)CC1CC1	0	/	/	/	/	/
COc1cccc2c1OC[C@@H](CO)[C@H]2N(C)C(=O)Nc1ccccc1	/	2	-5	i	/	/
CCC(CC)CC1CN2CCc3cc(OC)c(OC)cc3C2CC1(O)CC (stereo unspecified)	30*	8	-5	/	20*	17*	EDANS interf=>70
Cc1cc(=O)oc2cc(NC(=O)c3ccccc3C(=O)O)ccc12	54*	2	-4	/	14*	16*
SMILES	proKLK7 act	PfG6PD inh	FAS TE block	Neddyl block	proKLK7 act conf	EDANS-DABCYL int	others
CCOC(=O)c1c(CN(CC)CC)oc2cc(Br)c(O)cc12	0	4	1	i	/	/
COC(=O)c1cc(N2CCN(C)CC2)nc2ccccc12	61*	8	-29	/	15*	13*
Clc1ccc(Sc2oc(/C=N/n3cnnc3)cc2Br)cc1	0	50	22	i	/	/
CC(C)(C)C(C(=O)NCc1ccccc1)N1CCN(C(=O)C2CCCO2)CC1 (stereo unspecified)	0	/	/	i	/	/
Cc1ccc(-c2nc(C#N)c(NCCN3CCCCC3)o2)cc1	17*	-3	-5	/	6	7.2*
CCCCn1c(N)c(N(CC(C)C)C(=O)COC(=O)c2ccccc2NCCO)c(=O)[nH]c1=O	22*	2	-2	/	21*	27*
CC(C)C(=O)Nc1sc2c(c1-c1nc3ccccc3[nH]1)CCCC2	496*	29	0	/	-8	4.7*
CC(C)Cn1c(N)c(C(=O)NCCN2CCOCC2)c2nc3ccccc3nc21	57*	13	1	/	-93	-108
Cn1c(=O)c(-c2ccccc2N)nc2ccccc21	0	1	-6	i	/	/
CCc1cc(=O)oc2c3c(cc(OCC(=O)NCCCCCC(=O)O)c12)OC(C)(C)CC3	30*	-3	-1	/	57*	64*
COc1ccc(S(=O)(=O)NCCc2cn3nc(C)c(C)nc3n2)cc1F	20*	0	-4	/	73*	81*
CNc1cnc(-c2ccccc2OC)cn1	11	/	-8	/	/	/
C[C@H](CO)N1C[C@H](C)[C@@H](CN(C)Cc2ccccc2)Oc2c(NS(=O)(=O)c3ccc(F)cc3)cccc2C1=O	1	2	-7	i	/	/
Cc1ccc2nc(NC(=O)c3ccc(Cn4cc(Cl)cn4)o3)sc2c1	57*	-8	8	/	-100	-81
COc1ccc(OC)c(/C=N/NC(=O)C(O)c2ccccc2)c1 (stereo unspecified)	41*	-10	-3	/	34*	36*
Nc1ccccc1-c1nc2ccccc2[nH]1	69*	11	-4	/	-2	1
CC(=O)c1cc2c(cc1NS(=O)(=O)c1ccccc1Br)OCO2	41*	-2	26	i	15*	5.3*	EDANS interf=>70
NC(=O)C1CCN(C(=O)c2ccc(Cl)c(S(=O)(=O)N3CCc4ccccc43)c2)CC1	0	-13	-7	i	/	/
Fc1cc(F)c(CSc2nnc(-c3cccnc3)n2Cc2ccccc2)cc1F	1	/	/	/	/	/
Cc1ccc(S(=O)(=O)/N=C2\C=C(NS(=O)(=O)c3ccccc3)C(=O)c3ccccc32)c(C)c1	0	6	16	i	/	/
COc1ccc(-c2cc(C(=O)N/N=C(\C)c3cccnc3)c3ccccc3n2)cc1	37*	-1	0	/	-78	-71
CCN(CC)CCn1cnc2c([nH]c3cccc(OC)c32)c1=O	67*	3	-4	/	28*	31*
CCNc1ccc(S(=O)(=O)C(F)(F)F)cc1NC(=O)C12CCC(CC1)C2	-1	-4	19	i	/	/
CC(=O)N1CCc2cc(S(=O)(=O)NCCC(=O)N(C)Cc3ccccc3F)ccc21	0	/	/	/	/	/
